# Values joined by “and” are separate entries in the source; they are usually repeats but may differ in a detail not shown here. Equal values may be shown once. Read-outs that look alike come from different tables or passages of the source.
# Columns and labels:
# [1] = system: KIT; details: concentration: 1 μM, replicates: in singlicate; n = 1
# [2] = system: LATS1; details: concentration: 1 μM, replicates: in singlicate; n = 1
# [3] = system: LATS2; details: n = 1
# [4] = system: LCK; details: n = 1
# [5] = system: LIMK1; details: n = 1
# [6] = system: LIMK2; details: n = 1
# [7] = system: T1, LKB1; details: concentration: 1 μM, replicates: in singlicate; n = 1
# T1 construct: gene STK11
# [8] = system: T2, LOK; details: concentration: 1 μM, replicates: in singlicate; n = 1
# T2 construct: gene STK10
# [9] = system: LRRK2; details: concentration: 1 μM, replicates: in singlicate; n = 1
# [10] = system: LTK; details: n = 1
# [11] = concentration: 1 μM, replicates: in singlicate
# [12] = concentration: 1 μM,replicates: in singlicate, 1 µM
# 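Note: KINOMEscan kinase panel screen.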
SMILES,%Inh [1],%Inh [2],"%Inh [3, 11]","%Inh [4, 11]","%Inh [5, 11]","%Inh [6, 11]",%Inh [7],%Inh [8],%Inh [9],"%Inh [10, 11]","%Inh [3, 12]","%Inh [4, 12]","%Inh [5, 12]","%Inh [6, 12]","%Inh [10, 12]"
COc1cccc(-c2cc(-c3c[nH]nc3-c3ccccn3)ccn2)c1 [GW680338],9%,64%,0%,10%,0%,15%,1%,10%,6%,0%,–,–,–,–,–
Cl.NC(=O)c1cccc(Nc2nccc(Nc3ccc(Oc4cccc(Cl)c4)c(Cl)c3)n2)c1 [GW659008],46%,0%,0%,68%,43%,4%,0%,15%,11%,0%,–,–,–,–,–
Cc1c(O)cccc1Nc1ccnc2ccc(C(F)(F)F)cc12.Cl [GW466413],17%,0%,0%,73%,0%,0%,0%,0%,58%,28%,–,–,–,–,–
CSc1nn2c(=O)cc(N3CCOCC3)nc2n1Cc1cccc(C(F)(F)F)c1C [GSK2363608],4%,0%,–,–,–,–,0%,0%,0%,–,13% and 0%,29% and 2%,6% and 17%,20% and 0%,17% and 0%
COc1cc2ncnc(Nc3ccc4nc(-c5ccccc5)[nH]c4c3)c2cc1OC.Cl [GW282450],72%,0%,0%,33%,0%,0%,0%,5%,0%,11%,–,–,–,–,–
Cn1ccc2ncnc(Oc3cccc(C(=O)Nc4ccccc4)c3)c21,35%,0%,6%,7%,100%,0%,25%,0%,0%,2%,–,–,–,–,–
CCn1c(-c2cccnc2O)nc2cnccc21 [SB-736715],0%,0%,0%,0%,0%,0%,27%,0%,0%,0%,–,–,–,–,–
Nc1nc(-c2nccs2)c(-c2ccnc3ccccc23)s1 [GW693542],0%,22%,0%,13%,6%,0%,0%,0%,19%,4%,–,–,–,–,–
Cc1cc(N2Cc3ccccc3C2)nc(Nc2ccc(S(=O)(=O)N3CCOCC3)cc2)n1.Cl [GSK1669917],0%,29%,10%,4%,0%,16%,12%,0%,0%,0%,–,–,–,–,–
COc1ccc(Nc2nccc(NCCNC(=O)Nc3ccccc3F)n2)cc1 [GSK1379901],57%,44%,0%,20%,4%,3%,0%,0%,0%,0%,–,–,–,–,–
CC(C)(C)c1ccc(C(=O)Nc2cn3cc(-c4cccnc4)ccc3n2)cc1,91.5%,23%,10%,8%,16%,20%,24%,79%,0%,19%,–,–,–,–,–
Cc1cccc(-c2nc(-c3ccc(S(C)(=O)=O)cc3)sc2-c2ccnc(NCCc3ccccc3)c2)c1,98.4%,13%,0%,0%,0%,4%,0%,0%,0%,0%,–,–,–,–,–
Fc1cc(Cl)ccc1Nc1ccnc2cc(I)ccc12 [GW551191],49%,0%,0%,24%,0%,0%,0%,0%,37%,13%,–,–,–,–,–
Cc1csc(-c2nc(Nc3ccncc3)c3ccccc3n2)n1 [GW869640],12%,19%,20%,2%,15%,2%,43%,40%,31%,18%,–,–,–,–,–
COc1ccccc1-c1ccc2c(NC(=O)C3CC3)n[nH]c2n1 [SB-711239],0%,28%,8%,10%,0%,5%,6%,0%,0%,4%,–,–,–,–,–
Cl.c1ccc(-c2n[nH]cc2-c2ccnc(-c3ccc(CN4CCOCC4)cc3)c2)nc1 [GW776245],8%,3%,0%,0%,5%,19%,18%,0%,0%,28%,–,–,–,–,–

# Source: article PMC5540273 (PLoS ONE, 2017)
